This is a sample that favours compounds with a hit; in the whole collection about 7.8% have one here.
PostGolgi ctrl – yeast control strain growth, post-Golgi counter-screen | inhibition, % at 10 µM | efflux-deficient yeast background strain, growth absorbance A615, 16 h | 98,000 compounds, 5% hits | AID 738
sEH activator – activators of human soluble epoxide hydrolase. purified human sEH enzymatic activity, activator screen. 91,000 compounds, 0.04% hits. activation, % at 2 µM. AID 717; in the data active means activation above about 37%
Target sequence (P34913 whole entry, looked up): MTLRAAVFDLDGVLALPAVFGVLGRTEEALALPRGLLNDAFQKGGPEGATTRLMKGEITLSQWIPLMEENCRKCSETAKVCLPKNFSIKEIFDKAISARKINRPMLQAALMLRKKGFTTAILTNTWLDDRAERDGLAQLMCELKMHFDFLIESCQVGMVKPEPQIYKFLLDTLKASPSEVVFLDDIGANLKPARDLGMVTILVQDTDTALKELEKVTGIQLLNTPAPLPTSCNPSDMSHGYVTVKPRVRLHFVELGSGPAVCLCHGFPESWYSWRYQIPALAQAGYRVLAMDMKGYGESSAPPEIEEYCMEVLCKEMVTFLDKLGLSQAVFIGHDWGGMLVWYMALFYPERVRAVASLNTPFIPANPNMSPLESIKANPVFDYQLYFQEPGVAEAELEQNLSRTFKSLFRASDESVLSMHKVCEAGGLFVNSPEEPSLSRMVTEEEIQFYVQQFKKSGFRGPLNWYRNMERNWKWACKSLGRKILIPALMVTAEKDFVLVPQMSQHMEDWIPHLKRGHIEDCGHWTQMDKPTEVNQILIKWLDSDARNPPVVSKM
Cav32 inh – blocks human Cav3.2 T-type calcium channel; O95180; 100,000 compounds, 4% hits; Cav3.2-expressing cells, Fluo-4 calcium fluorescence FDSS; hits give low values; B-score at 10 µM;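 active means single-dose well whose peak fluorescence ratio is a statistical outlier from its plate by either plate-standardised score or position-corrected B-score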
sEH inh – soluble epoxide hydrolase (human) inhibition; P34913; recombinant human sEH enzymatic activity assay; inhibition, % at 2 µM; 91,000 compounds, 0.34% hits; AID 707; in the data active means inhibition above about 80%
PostGolgi yeast – growth inhibition of a yeast mutant, post-Golgi transport screen. post-Golgi transport phenotypic cell assay. 98,000 compounds, 0.9% hits. inhibition, % at 10 µM;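 further: yeast cells grown in 1536-well plates; yeast grown about 18 h at 30C before absorbance read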
Numbers without * were called inactive; · = no result shown. Unless noted, no stated cut-off is given here; in the data, active means inhibition above about 30%; inactive means the rest.

SMILES | PostGolgi ctrl | sEH activator | Cav32 inh | sEH inh | PostGolgi yeast
Cc1nn(Cc2ccccc2)c(Cl)c1C(=O)OCc1nnc(-c2ccc(Cl)cc2)o1 | 14.2 | · | -7.26* | · | -15.7
Cc1ccc(C(C)C)c(OCCCN2CC(C)OC(C)C2)c1 (stereo not given) | 27.6 | -8.4 | -0.227 | 10.6 | 82.7*
Cc1onc(-c2ccccc2Cl)c1C(=O)N1CCCc2ccccc21 | 16.0 | -4.9 | -1.18 | 6.3 | -10.2
OC1CCN(c2c3c(nc4cc(-c5ccc(F)cc5)nn24)CCC3)CC1 | 48.9* | 8.5 | -0.0566 | -4.7 | 1.7
CCn1c(NC(=O)Nc2ccccc2OC)nc2ccccc21 | 19.3 | · | -0.0434 | · | 7.3
Clc1ccc(COc2ccccn2)cc1Cl | -5.4 | · | 0.153 | · | 2.4
O=C(CSCc1cnn(-c2ccccc2)c1-n1cccc1)NCc1cccs1 | 7.8 | 8.5 | -6.28* | -7.0 | 0.7
Cc1cc(N2CCC(C)CC2)nc(SCC(=O)c2ccccc2)n1 | · | -3.3 | -4.67* | 2.7 | ·
COc1cccc2c1C(=O)c1c(O)c3c(c(O)c1C2=O)C[C@@](O)(C(=O)CO)C[C@@H]3O[C@H]1C[C@H](N)[C@@H](O)[C@H](C)O1 | · | · | -5.62* | · | ·
O=C1C[C@@H](c2ccc(O[C@@H]3O[C@H](CO)[C@@H](O)[C@H](O)[C@H]3O)cc2)Oc2cc(O)ccc21 | · | · | 0.537 | · | ·
CC(C)c1[nH]nc2c1C(Cc1ccccc1)C(C#N)=C(N)O2 (stereo not given) | 10.2 | 6.3 | -8.63* | -7.6 | -3.3
CCC(=O)NC1(C(F)(F)F)C(=O)Nc2c1c(=O)n(C)c(=O)n2C (stereo not given) | 1.8 | · | 2.89* | · | 17.8
COc1ccnc(CS(=O)c2nc3cc(OC(F)F)ccc3[nH]2)c1OC (stereo not given) | · | · | -0.0586 | · | ·
CC(=O)Nc1sc2c(c1C(c1ccccc1Cl)N1CCN(CCO)CC1)CCCC2 (stereo not given) | · | · | 1.02 | · | ·
Fc1ccc(-c2nnc3ccc(N4CCc5ccccc5C4)nn23)cc1 | 58.8* | -9.7 | 0.716 | 8.6 | -2.6
Cc1ccccc1C(=O)/C=C1/c2ccccc2CC(C)(C)N1C | 4.4 | -2.2 | -3.88* | 4.8 | 12.2
Cc1nc(-c2cccc(NS(=O)(=O)c3ccc4ccccc4c3)c2)cs1 | 39.0* | -5.3 | -2.38 | 5.0 | 8.4
CCC(C)NC(=O)c1ccc(CS(=O)(=O)Cc2ccc(Cl)cc2)o1 (stereo not given) | -0.3 | 8.8 | 1.18 | -8.5 | -4.0
COc1ccc(OC)c(/C=N/NC(=O)CC2C(=O)NN=C2C)c1 (stereo not given) | 3.4 | 8.0 | -0.192 | -7.0 | -1.9
Cc1ccc(NC(=O)N(CCCN2CCOCC2)Cc2cc3cc4c(cc3[nH]c2=O)OCO4)cc1 | 12.7 | -2.2 | · | 2.5 | 18.1
COC(=O)CCc1c(C)[nH]c(C(=O)OCc2ccccc2)c1C | 30.9* | 4.6 | -3.19 | -0.5 | 13.1
C#CCO[C@@H]1C[C@H](n2cnc3c(NC(=O)c4ccccc4)ncnc32)O[C@@H]1CO | · | · | -0.826 | · | ·
COc1cc2c(C(=O)N3CCN(c4cccc(Cl)c4)CC3)cn(CC(C)C)c(=O)c2cc1OC | 10.4 | 0.1 | · | -2.5 | 17.0
Cc1occc1-c1nnc(SCC(=O)Nc2nccs2)n1CCc1ccccc1 | 2.5 | 24.7 | -2.95 | -24.4 | -24.3
O=C(NCCn1cc(SCc2ccc(F)cc2)c2ccccc21)c1ccccc1F | · | · | -4.66* | · | ·
SMILES | PostGolgi ctrl | sEH activator | Cav32 inh | sEH inh | PostGolgi yeast
CC(C)Oc1ccc(N2CC(C(=O)Nc3ccc4c(c3)OCO4)CC2=O)cc1 (stereo not given) | 0.6 | 2.2 | -0.166 | -3.5 | -0.7
CSc1cccc(NC(=O)Nc2ccccc2)c1 | 47.8* | -57.0 | -2.27 | 56.7 | -3.9
Cn1c(/C(C#N)=C(\O)COc2ccc3ccccc3c2)nc2ccccc21 | -2.6 | · | -0.0262 | · | -1.1
COc1ccc(N/C=C(\C#N)c2nc3ccccc3n2C)c(OC)c1 | 49.1* | -2.5 | -0.917 | 4.1 | 24.1
CN(C)c1nc(OCC(=O)NC(C)(C)C)nc(N(C)C)n1 | 5.0 | -13.5 | 0.584 | 13.4 | -4.6
Cc1c(N)cccc1-c1nc2ccccc2[nH]1 | · | -3.2 | 0.137 | 5.3 | ·
Cc1cc(-c2ccc3c(c2)COc2c4ccccc4nn2-3)on1 | · | · | 0.0275 | · | ·
COc1ccc(-c2cnc3nc[nH]c(=O)c3n2)cc1 | · | 3.3 | 0.00621 | -1.0 | ·
Cc1c(-c2nc(N)nc(Nc3ccccc3F)n2)oc2ccccc12 | 35.1* | 12.0 | -0.188 | -8.3 | 13.2
CC(=O)OC1c2ccccc2C(=O)N1Cc1ccccc1 (stereo not given) | -1.4 | 14.7 | 0.0288 | -15.6 | -2.4
COc1ccc(/C=N/NC(=O)CSc2nnc(CCCc3ccc(OC)c(C)c3)o2)cc1 | 6.0 | -26.3 | -1.63 | 27.9 | -15.4
CCN(CCCNC(=O)CCc1nc(-c2ccc(OC)cc2)no1)c1cccc(C)c1 | 28.9 | -37.8 | -8.81* | 38.7 | -2.8
CCn1c(SCC(=O)Nc2ccc(C)cc2)nnc1-c1ccc(O)cc1 | · | 2.1 | -0.227 | -0.9 | ·
CC1CC(C)(C)N2C(=O)C3(Nc4ccccc4S3)c3cccc1c32 (stereo not given) | 44.5* | 10.3 | -4.7* | -11.8 | -0.8
CCCCCN=C(C)c1c(O)c2ccccc2oc1=O | 11.0 | -8.2 | -0.517 | 8.6 | -7.7
CC1CN(CCCOc2ccccc2[N+](=O)[O-])CC(C)O1 (stereo not given) | 2.2 | 4.2 | 1.43 | -5.4 | 3.5
CCOC(=O)C1CCN(Cc2ccc(N(C)C)cc2)CC1 | -0.1 | · | · | · | 6.9
COc1ccc(N2CCN(c3nc(Cl)nc(N4CCOCC4)n3)CC2)cc1 | · | 10.1 | -3.22 | -7.5 | ·
O=C(Cn1c(-c2cscn2)nc2ccccc21)Nc1ccccc1F | -5.2 | -0.8 | -0.4 | -0.4 | -11.1
COc1ccc(S(=O)(=O)N2CCOC2CNC(=O)C(=O)NCCc2c[nH]c3ccccc23)cc1C (stereo not given) | · | · | -3.47* | · | ·
O=C(c1cccs1)N1CCN=C1SCc1cccnc1 | 31.5* | -4.6 | 1.6 | 7.4 | 6.0
O=C1CSC(c2ccc(F)cc2)N1c1nnc(C23CC4CC(CC(C4)C2)C3)s1 (stereo not given) | 17.0 | -0.5 | 0.26 | 2.0 | 2.2
CC1CCN(C(=O)C2CCN(C(=O)c3cc4sccc4n3Cc3ccc(F)cc3)CC2)CC1 | 29.1 | -2.4 | -4.1* | 2.8 | 1.7
CCOC(=O)CSc1nc2c(sc(=S)n2-c2ccccc2OC)c(=O)n1Cc1ccco1 | 19.1 | 17.6 | -5.63* | -14.3 | 2.3
N#Cc1nc(Cc2cccc3ccccc23)oc1NCc1ccc(F)cc1 | 31.4* | -10.2 | -2.32 | 8.2 | -6.2
O=C1c2cnc3nc(SCc4ccccc4)nn3c2CC2c3ccccc3CCN12 (stereo not given) | 95.8* | 9.6 | -0.68 | -9.7 | 68.4*
Cc1cc(N)c(-n2cc3c(=O)n(C)c(=O)n(C)c3c2)cc1C | 32.0* | 7.8 | 1.97 | -7.8 | 3.6
CC1(C)CC(=O)C(C=NCCN2CCN(CCCCS(=O)(=O)O)CC2)=C(O)C1 | 32.5* | 0.0 | -0.565 | 0.3 | 5.6
Cc1nc2ccccc2c2oc(C(=O)N3CCc4ccccc4C3)cc12 | 35.2* | -4.2 | 1.05 | 6.3 | -9.9
O=C1OC(C(=O)O)Cc2ccccc21 (stereo not given) | · | 6.2 | 0.763 | -2.2 | ·

Screening results as filed in PubChem.
